ChEMBL document CHEMBL1157539, “Thousands of chemical starting points for antimalarial lead identification” (Nature, 2010)

tested on: HepG2; test: GSK_TCMDC: Percent inhibition of human HepG2 cell line. Test compounds present at 10uM.; format: functional

Row | SMILES | Inhibition [%]
1 | Cc1ccc(OCC2CCN(c3ncc(C(=O)NCCCN4CCCC4=O)cc3Cl)CC2)cc1 | 7
2 | c1ccc(Oc2ccc(Nc3ccnc4cc(-c5ccc(CNCCN6CCOCC6)o5)ccc34)cc2)nc1 | 0
3 | Cc1ccc(Nc2nc(C)cc(Nc3cccc(NS(C)(=O)=O)c3)n2)cc1 | 0
4 | COc1cccc(CN2CCC(N3CCc4cc(NC(=O)c5cc(C)on5)ccc43)C2)c1OC (stereo not given) | 9
5 | COc1ccc(CCNCCCCCNCCCc2ccc(Cl)cc2)cc1OC.Cl | 24
6 | CNC(=O)c1cnc(Nc2ccc(N3CCN(C)CC3)c(C)c2)nc1NC.Cl | 19
7 | COc1ccc2nccc([C@@H](O)CN3CCC(NCc4nc5ccccc5s4)CC3)c2c1.O=C(O)C(=O)O | 8
8 | O=S(=O)(Nc1cccc(CCN2CCC(N3CCCCC3)CC2)c1)c1ccc(-c2ccccc2)cc1 | 76
9 | COc1ccc2ncc(C#N)c(CCN3CCC(NCc4ccc5c(n4)NC(=O)CS5)CC3)c2n1.Cl | 9
10 | O=c1c2c([nH]c3cc(Cl)ccc13)CCCC2 | 33
11 | CC(C)CCNCc1ccc(OCc2ccccc2COc2ccc(CNCCC(C)C)cc2I)c(I)c1.Cl | 99
12 | O=C(O)C(F)(F)F.c1ccc(CNCc2ccc(-c3cccc(-c4nc5ccccc5[nH]4)c3)cc2)cc1 | 55
13 | N#Cc1cccc(CNC(=O)c2cccc(Nc3ccnc4ccc(F)cc34)c2)c1.O=C(O)C(F)(F)F | 0
14 | FC(F)(F)c1cccc(N=C(S)NN=Cc2ccccn2)c1 | 29
15 | O=C(Nc1cccc(F)c1)NC1CCN(c2ccnc3cc(Cl)ccc23)CC1.O=C(O)C(F)(F)F | 11
16 | CN1CCC(NCc2ccc(-c3ccc(S(=O)(=O)NCc4ccccc4)c(F)c3)cc2)CC1.O=C(O)C(F)(F)F | 53
17 | CN1CCN(CCc2ccc(N/C=C3\C(=O)Nc4ccc5ncccc5c43)cc2)CC1.Cl | 51
18 | CCNc1cc(C(=O)N[C@@H](Cc2ccccc2)[C@H](O)CNCCC(C)c2ccccc2)cc(N2CCCC2=O)c1.O=C(O)C(F)(F)F (stereo not given in full) | 0
19 | COc1ccc(CN(C)C(=O)CCNS(=O)(=O)c2ccc3c(c2)OCCCO3)cc1F | 9
20 | O=C(/C=C/c1ccc(C(F)(F)F)cc1)NCCCCCN1CCCN(C(=O)Nc2ccc(Cl)c(C(F)(F)F)c2)CC1 | 64

Row | SMILES | Inhibition [%]
21 | O=C(/C=C/c1ccc(Cl)c(Cl)c1)NCCCCN1CCCN(C(=O)Nc2ccc(C(F)(F)F)cc2)CC1 | 35
22 | O=C(Nc1ccc(OC2CCN(Cc3ccsc3)CC2)c(Cl)c1)c1ccc(F)cc1.O=C(O)C(F)(F)F | 31
23 | Cc1[nH]c(C)c(-c2ccc(-c3ccc(C#N)cc3)nc2)c(=O)c1Br | 5
24 | O=C(O)C(F)(F)F.c1cc(CN2CCc3ccccc3CC2)cc(-c2c[nH]c3nc(NC4CCCC4)ncc23)c1 | 31
25 | CC(C)CCN(Cc1cncn1Cc1cccc(C(F)(F)F)c1)C(=O)c1ccccc1C#N | 0
26 | CCC(NC(=O)c1ccccc1NC(=O)c1ccc(C)cc1)C(=O)OC (stereo not given) | 0
27 | CN(C)c1ccc(-c2csc(C(=O)NCC3CCN(Cc4ccc(C(C)(C)C)cc4)C3)c2)cc1.O=C(O)C(F)(F)F (stereo not given) | 29
28 | CCCc1cc(=O)[nH]c(-n2nc(C)cc2NC(=O)CC(c2ccccc2)c2ccccc2)n1 | 39
29 | COc1c(Br)cc(Br)cc1C(C)=O | 3
30 | CCC(C)NS(=O)(=O)c1ccc2nc(Nc3ccc(C)cc3)n([C@H](C)C(C)(C)C)c2c1 (stereo not given in full) | 2
31 | Cl.O=C(Nc1cccc(-c2nn3ncccc3c2-c2ccnc(Nc3cccnc3)n2)c1)c1c(F)cccc1F | 5
32 | CCc1nc2ccc(C(=O)OC)nc2n1Cc1ccc2oc(-c3ccccc3N)c(Br)c2c1 | 8
33 | CN(C)CCC1CCCc2ccc(NC(=O)Nc3ccc(-c4ccncc4)c4ccccc34)cc21.Cl (stereo not given) | 34
34 | COc1ccc(NC(=O)C2c3ccccc3C(=O)N(C3CCCC3)C2c2cccs2)cc1 (stereo not given) | 0
35 | COc1cc(NCC(O)CNc2cc(Cl)nc3ccccc23)nc2ccccc12 (stereo not given) | 17
36 | Nc1nc2c(ncn2OC[C@H]2COP(=O)([O-])CO2)c(=O)[nH]1.[Na+] | 1
37 | COc1cc(C(C)C)ccc1C1CCN(CCCCNC(=O)c2ccc(NC(=O)c3ccc(Cl)cc3)cc2)CC1.O=C(O)/C=C/C(=O)O | 100
38 | COc1ccc(CN2CCC(CNCc3cccc(-c4ccccc4)c3)CC2)cc1.O=C(O)C(F)(F)F | 96
39 | O=C(O)C(F)(F)F.c1cc(-c2ccc(CN3CCN(c4ccncc4)CC3)cc2)cc(-c2nc3ccccc3[nH]2)c1 | 61
40 | CCc1cn2c3c(cc(C(=O)N[C@@H](Cc4ccccc4)[C@H](O)CNCc4ccccc4)cc13)N(C)S(=O)(=O)CC2.O=CO | 3
